High-throughput results (PubChem)
L3MBTL1 inh – qHTS Assay for the Inhibitors of L3MBTL1 | 230,000 tested, 0.66% active | Lethal(3)malignant brain tumor-like protein 1 (Homo sapiens), Q9Y468 | AlphaScreen L3MBTL1–H3K9me1 peptide binding | AID 485360, 2010 | Potency, µM (doses to about 57.1 µM), inactives show top-dose activity, negative = inhibition, hits mostly inhibitors; further: on the % scale 0 is the no-effect control and ±100 the full control effect; nearly all actives have a fitted effect of over 60% in size
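Displacement of a biotinylated histone H3(1-15) peptide monomethylated at Lys9 (75 nM) from L3MBTL1 (50 nM) was measured by AlphaScreen after a 30 min room-temperature compound incubation; cefsulodin titration served as intraplate control.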
FEN1 inh-1 – qHTS Assay for the Inhibitors of Human Flap endonuclease 1 (FEN1); P39748; Recombinant FEN1 flap cleavage, fluorescence, 15 min; Potency, µM (series often up to 114 µM), without a hit: at the top dose activity change, negative = inhibition, usual class: inhibitors; 390,000 tested, 0.35% active; AID 588795, 2011; further: on the % scale 0 is the no-effect control and ±100 the full control effect; nearly all actives have a fitted effect of over 65% in size
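Reaction started by adding substrate (50 nM final) to 10 nM enzyme after 15 min room-temperature compound preincubation. Reads at 0 and 15 min, with data normalized and fitted to a four-parameter Hill equation.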
WRN inhibitor – qHTS for Inhibitors of WRN Helicase | Bifunctional 3'-5' exonuclease/ATP-dependent helicase WRN (Homo sapiens), Q14191 | WRN helicase unwinding, fluorescent forked duplex, kinetic | Potency, µM (doses to about 114 µM), for the others: at the top dose activity change, negative = inhibition, usual class: inhibitors | 360,000 tested, 0.46% active; further: on the % scale 0 is the no-effect control and ±100 the full control effect; nearly all actives have a fitted effect of over 55% in size
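Fluorescence dequenching readout, ex 525 nm/em 598 nm, kinetic mode: forked duplex DNA (100 nM final) with adjacent fluorophore and quencher unwound by WRN (20 nM final) with 2 mM ATP. Compound preincubation 15 min, room temperature.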
BLM helicase inh – qHTS Assay for Inhibitors of Bloom's syndrome helicase (BLM); recombinant BLM DNA unwinding, fluorescence dequenching; Potency, µM (top dose mostly 56.1 µM), without a hit: at the highest dose activity change, negative = inhibition, hits mostly inhibitors; 350,000 tested, 0.2% active; AID 2528, 2010;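 further: plate controls were vehicle for no effect and no enzyme for full effect; nearly all actives have a fitted effect of over 35% in size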
Target sequence (P54132 whole entry, looked up): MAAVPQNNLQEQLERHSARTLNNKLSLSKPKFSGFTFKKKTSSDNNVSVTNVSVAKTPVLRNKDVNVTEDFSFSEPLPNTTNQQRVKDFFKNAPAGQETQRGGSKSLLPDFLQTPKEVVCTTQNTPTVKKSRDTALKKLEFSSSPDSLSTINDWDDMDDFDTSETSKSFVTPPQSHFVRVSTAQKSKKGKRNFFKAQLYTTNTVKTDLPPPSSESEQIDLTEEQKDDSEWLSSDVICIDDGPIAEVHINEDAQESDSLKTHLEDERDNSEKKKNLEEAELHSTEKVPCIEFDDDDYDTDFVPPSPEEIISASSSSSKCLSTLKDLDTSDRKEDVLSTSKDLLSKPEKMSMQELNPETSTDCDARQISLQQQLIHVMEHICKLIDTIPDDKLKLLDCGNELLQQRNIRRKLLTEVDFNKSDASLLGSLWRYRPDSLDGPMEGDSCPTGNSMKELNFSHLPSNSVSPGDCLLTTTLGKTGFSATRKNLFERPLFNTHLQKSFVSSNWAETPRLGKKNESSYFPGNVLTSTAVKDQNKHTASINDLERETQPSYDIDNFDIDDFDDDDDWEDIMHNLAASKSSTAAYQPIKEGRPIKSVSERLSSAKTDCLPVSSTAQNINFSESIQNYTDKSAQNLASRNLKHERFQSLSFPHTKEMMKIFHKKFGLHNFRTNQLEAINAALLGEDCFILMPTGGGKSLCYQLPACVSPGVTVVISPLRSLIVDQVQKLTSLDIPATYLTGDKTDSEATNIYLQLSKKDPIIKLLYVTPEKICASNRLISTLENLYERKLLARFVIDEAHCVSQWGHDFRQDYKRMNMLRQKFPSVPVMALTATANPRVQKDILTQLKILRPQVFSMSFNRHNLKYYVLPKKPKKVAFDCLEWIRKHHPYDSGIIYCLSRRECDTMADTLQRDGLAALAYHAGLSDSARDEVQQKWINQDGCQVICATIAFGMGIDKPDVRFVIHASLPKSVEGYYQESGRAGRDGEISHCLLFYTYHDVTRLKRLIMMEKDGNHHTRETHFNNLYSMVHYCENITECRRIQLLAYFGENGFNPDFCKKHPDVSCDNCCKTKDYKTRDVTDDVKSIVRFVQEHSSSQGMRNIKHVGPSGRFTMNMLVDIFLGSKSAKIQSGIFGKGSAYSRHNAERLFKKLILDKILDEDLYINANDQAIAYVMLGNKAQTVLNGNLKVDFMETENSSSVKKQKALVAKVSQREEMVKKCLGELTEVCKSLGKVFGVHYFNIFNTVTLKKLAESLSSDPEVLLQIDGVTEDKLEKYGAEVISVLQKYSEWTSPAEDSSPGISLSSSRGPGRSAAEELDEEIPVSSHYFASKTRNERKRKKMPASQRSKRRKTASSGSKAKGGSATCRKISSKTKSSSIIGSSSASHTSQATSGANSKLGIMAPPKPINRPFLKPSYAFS
RECQ1 helicase – qHTS Assay for Inhibitors of RecQ-Like Dna Helicase 1 (RECQ1); ATP-dependent DNA helicase Q1 (Homo sapiens), P46063; RECQ1 DNA unwinding, red fluorescence kinetic read; Potency, µM (top dose mostly 57.3 µM), inactives show at the highest dose activity, negative = inhibition, hits mostly inhibitors; 240,000 tested, 0.54% active; AID 2549, 2010;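 further: plate controls were vehicle for no effect and no enzyme for full effect; nearly all actives have a fitted effect of over 30% in size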
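50 nM RECQ1T1 preincubated 15 min with compound in Tris pH 8.0 buffer with MgCl2, DTT, Tween-20 and 2.5 ug/ml poly(dI-dC); started with 200 nM TAMRA/BHQ-2 forked duplex and 2 mM ATP. Unwinding read as fluorescence (525/598 nm), two reads 2 h apart.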
FEN1 inh-2 – qHTS Assay for the Inhibitors of FEN1: Confirmatory Assay for Cherry-picked Compounds; shares compounds with FEN1 inh-1; 880 tested, 79% active; FEN1 flap cleavage, TAMRA/BHQ2 fluorogenic DNA substrate; Potency, µM, most hits filed as inhibitors; AID 720498, 2013; further: nearly all actives have a fitted effect of over 60% in size
An asterisk follows results filed as active; i = inactive; ? = inconclusive; · = no result given; [ ] = dose if it differs, or a comment. Only some compounds are listed: those with a hit (about 0.99% of all), similar ones and a draw of the others. The call rests on the fitted dose curve; in most records, active means well fitted curve in the direction sought with a large enough effect; inconclusive means small, poorly fitted or top-dose-only effect, or another doubt; inactive means no such curve, though single readings can be large; an effect the other way counts as inactive or inconclusive. Potency means the concentration at half of the fitted maximal effect.

SMILES | L3MBTL1 inh | FEN1 inh-1 | WRN inhibitor | BLM helicase inh | RECQ1 helicase | FEN1 inh-2
COc1cc(C(C(=O)NCC2CCCO2)N(C(=O)Cn2nnc3ccccc32)c2ccc(OC)c(OC)c2)ccc1O (centres undefined) | · | 2% | 3% | -1% | · | ·
CC1(C)CC(=O)C(C=Nc2cc(C(=O)c3ccccc3)ccc2N)=C(O)C1 | 7% | 7% | 5% | -7% | i | ·
O=C(O)C1CCCCC1C(=O)NCCCc1ccccc1 (centres undefined) | 2% | 6% | 4% | -2% | -10% | ·
CC1CCN(C(=O)c2ccccc2NC(=O)c2nsc3ccccc23)CC1 | · | -22% | · | -3% | · | ·
O=C(O)c1cn(C2CC2)c2cc(N3CCN(S(=O)(=O)c4ccc5c(c4)OCCO5)CC3)c(F)cc2c1=O | 3% | ? | 79µM* | -11% | i | 43*
COc1ccc(CNC(=O)CSc2nc(-c3ccc(OC)cc3)cc(C(F)(F)F)n2)cc1 | · | -2% | · | -1% | · | ·
CCOc1ccc(Br)cc1C1=NN(C(C)=O)C(c2ccc([N+](=O)[O-])s2)O1 (centres undefined) | · | ? | 6%[11.6 µM] | -11% | · | 6.7*
CCC(c1nc2ccccc2c(=O)n1-c1cccnc1)N1C(=O)c2ccccc2C1=O (centres undefined) | -4% | -12% | -3%[57.1 µM] | 0% | i | ·
CC(C)=CCC1=C(OCC(=O)O)C(=O)c2ccccc2C1=O | · | ? | -20%[11.6 µM] | ? | i | 38*
Cc1cc(Nc2ccc(C(=O)O)c(O)c2)n2ncnc2n1 | · | 11% | · | 2% | · | ·
COC(=O)c1c(-c2ccc(OC)cc2)oc2ccc(-c3cc(OC)c(OC)c(OC)c3)cc12 | · | 7% | -3% | · | · | ·
CN(C)c1ccc(C=c2c3ccccc3n3c2c2c([n+]3C)CCCC2)cc1 | · | 22µM* | 22µM* | · | · | 30*
COc1ccc(/C(O)=C2\C(=O)C(=O)N(Cc3ccco3)C2c2cc(OC)ccc2OC)cc1 (centres undefined) | 4% | -19% | -6% | -8% | -8% | ·
CCN(CC)c1ccc(/C=C/c2c(C)cnc3ccccc23)cc1 | · | -22% | · | · | · | ·
CC1CCCC(NC(=O)COC(=O)c2ccc([N+](=O)[O-])s2)C1C (centres undefined) | ? | -24% | -8% | · | · | 6*
O=C1N=c2ccccc2=C1c1sc(Nc2ccc(O)cc2)nc1O | · | ? | ? | ? | -28% | 76*
O=C1C(NS(=O)(=O)c2cccs2)=C(N2CCOCC2)C(=O)c2ccccc21 | -15% | -20% | -9% | -9% | -4% | ·
COCCCNc1nc2cc(OC)c(OC)cc2c2nc(-c3ccccc3)nn12 | · | 0% | -4%[57.1 µM] | -3% | · | ·
CC(=O)Nc1sc2c(c1-c1nc3ccccc3o1)CCN(C(C)C)C2 | · | · | · | · | · | 30*
COc1ccccc1Nc1nc(NCCO)c2ccccc2n1 | 3% | · | · | 3% | 0% | ·
Oc1ccc(CNc2cccnc2)c2cccnc12 | · | · | · | · | · | 38*
CCOc1ccc2c(C)nc(NC3=NC(C)(C)C=C(C)N3)nc2c1 | 2% | 45µM* | 95% | 69% | 1% | 27*
Cc1ccc(NC(=O)CN2C(=O)N/C(=C/c3ccccc3OCc3cccc(C(=O)O)c3)C2=O)cc1 | · | 71µM* | 50µM* | ? | · | 76*
CN(C)CCNc1ncnc2ccc(-c3ccc4c(c3)OCO4)cc12 | · | · | · | · | · | 30*
COc1ccc(CNC(=O)C2CCN(S(=O)(=O)c3ccc(N4CCCC4=O)cc3)CC2)cc1 | · | · | 9% | · | · | ·
SMILES | L3MBTL1 inh | FEN1 inh-1 | WRN inhibitor | BLM helicase inh | RECQ1 helicase | FEN1 inh-2
O=C(Cc1ccccc1)Nc1ccccc1C(=O)O | · | 8% | 3% | -2% | 6% | ·
N#CC(=Cc1ccc(O)c(O)c1)C(=O)NCc1ccccc1 | · | -19% | · | · | · | ·
CCOc1ccc2nc(NC3=NC(c4ccc(OC)cc4)CC(=O)N3)nc(C)c2c1 (centres undefined) | -27% | 79µM* | 50µM* | -14% | -39% | 76*
O=C(O)COc1ccccc1C=NNc1ccc([N+](=O)[O-])cc1S(=O)(=O)Nc1ccc(Cl)cc1 | -5% | -15% | ? | · | · | 76*
CCOCCCNc1nc2c(C)cccn2c(=O)c1/C=C1\SC(=S)N(CC(C)C)C1=O | -2% | -3% | -9% | 0% | -2% | ·
COc1ccc2c(c1)cc(C(=O)N/N=C/c1c(O)c(C(=O)O)cc3ccccc13)n2C | · | ? | -14%[11.6 µM] | ? | · | 85*
CC(C)(C)c1ccc(S(=O)(=O)/N=C2\C=C(NS(=O)(=O)c3ccccc3)C(=O)c3ccccc32)cc1 | · | ? | ? | -18% | · | ·
CCCCC1=CC2=CC(=O)C(C)(OC(=O)c3cccs3)C(=O)C2=CO1 (centres undefined) | · | -20% | -33% | -14% | -18% | ·
COc1cc(/C=C2\SC(=S)N(C(Cc3ccccc3)C(=O)O)C2=O)ccc1O (centres undefined) | -12% | ? | 50µM* | -20% | 25µM* | ?
Cc1c2c(cc3c1[nH]c1ccccc13)C=NCC2 | · | 50µM* | 14%[11.6 µM] | · | · | 38*
CCOc1cc(NC(=O)C2CC2)c(OCC)cc1NC(=O)c1cccc(F)c1 | · | 1% | -2% | -5% | · | ·
N#CC(C#N)=C(N)/C(C#N)=C/c1cc(O)c(O)c(O)c1 | ? | 8.9µM* | ? | · | ? | 19*
S=c1[nH]nc(-c2cc(-c3ccccc3)n[nH]2)n1/N=C/c1c(Cl)cccc1Cl | -12% | ? | ? | -23% | -21% | ?
O=C(CN1C(=O)c2ccccc2S1(=O)=O)NC1CC2CCC1C2 (centres undefined) | · | 21% | 2% | 1% | -7% | ·
Cc1ccc2nc(SCn3nnc4ccccc4c3=O)[nH]c2c1 | -14% | 11% | -2% | 0% | -1% | ·
COc1ccc(S(=O)(=O)N2CCN(CC(=O)c3ccc(O)c(O)c3)CC2)cc1 | · | -11% | -6%[11.6 µM] | -2% | · | ·
CCn1c(=S)[nH]c2scc(-c3cccs3)c2c1=O | 3% | 14% | -15% | -2% | i | ·
Cc1ccc(C(=O)Nc2nnc(CC(=O)N/N=C/c3ccc(O)c(O)c3)s2)cc1 | · | 11µM* | 20µM* | 13µM* | · | 38*
CCCCC(=O)Nc1sc2c(c1-c1nc3ccccc3s1)CCN(C(C)C)C2 | · | · | · | · | · | 34*
Cn1nc(-c2ccc(OCC(=O)Nc3ccccc3)cc2)c2ccccc2c1=O | · | 5% | -2% | 0% | -17% | ·
O=C1CC(=O)NC(SCC(=O)Nc2ccccc2[N+](=O)[O-])=N1 | · | ? | 40µM* | -17% | · | ?
